An excerpt weighted towards active compounds, which were near 12% of everything screened.
BAZ2B inh – inhibitors of human BAZ2B bromodomain; Q9UIF8; AlphaScreen BAZ2B-H3K14Ac peptide displacement; Potency, µM (titrated, usually from 114 µM), hits mostly inhibitors; 4.4% of 360,000 active; AID 504333; further: nearly all actives have a fitted effect of over 60% in size
Target sequence (Q9UIF8 whole entry, looked up): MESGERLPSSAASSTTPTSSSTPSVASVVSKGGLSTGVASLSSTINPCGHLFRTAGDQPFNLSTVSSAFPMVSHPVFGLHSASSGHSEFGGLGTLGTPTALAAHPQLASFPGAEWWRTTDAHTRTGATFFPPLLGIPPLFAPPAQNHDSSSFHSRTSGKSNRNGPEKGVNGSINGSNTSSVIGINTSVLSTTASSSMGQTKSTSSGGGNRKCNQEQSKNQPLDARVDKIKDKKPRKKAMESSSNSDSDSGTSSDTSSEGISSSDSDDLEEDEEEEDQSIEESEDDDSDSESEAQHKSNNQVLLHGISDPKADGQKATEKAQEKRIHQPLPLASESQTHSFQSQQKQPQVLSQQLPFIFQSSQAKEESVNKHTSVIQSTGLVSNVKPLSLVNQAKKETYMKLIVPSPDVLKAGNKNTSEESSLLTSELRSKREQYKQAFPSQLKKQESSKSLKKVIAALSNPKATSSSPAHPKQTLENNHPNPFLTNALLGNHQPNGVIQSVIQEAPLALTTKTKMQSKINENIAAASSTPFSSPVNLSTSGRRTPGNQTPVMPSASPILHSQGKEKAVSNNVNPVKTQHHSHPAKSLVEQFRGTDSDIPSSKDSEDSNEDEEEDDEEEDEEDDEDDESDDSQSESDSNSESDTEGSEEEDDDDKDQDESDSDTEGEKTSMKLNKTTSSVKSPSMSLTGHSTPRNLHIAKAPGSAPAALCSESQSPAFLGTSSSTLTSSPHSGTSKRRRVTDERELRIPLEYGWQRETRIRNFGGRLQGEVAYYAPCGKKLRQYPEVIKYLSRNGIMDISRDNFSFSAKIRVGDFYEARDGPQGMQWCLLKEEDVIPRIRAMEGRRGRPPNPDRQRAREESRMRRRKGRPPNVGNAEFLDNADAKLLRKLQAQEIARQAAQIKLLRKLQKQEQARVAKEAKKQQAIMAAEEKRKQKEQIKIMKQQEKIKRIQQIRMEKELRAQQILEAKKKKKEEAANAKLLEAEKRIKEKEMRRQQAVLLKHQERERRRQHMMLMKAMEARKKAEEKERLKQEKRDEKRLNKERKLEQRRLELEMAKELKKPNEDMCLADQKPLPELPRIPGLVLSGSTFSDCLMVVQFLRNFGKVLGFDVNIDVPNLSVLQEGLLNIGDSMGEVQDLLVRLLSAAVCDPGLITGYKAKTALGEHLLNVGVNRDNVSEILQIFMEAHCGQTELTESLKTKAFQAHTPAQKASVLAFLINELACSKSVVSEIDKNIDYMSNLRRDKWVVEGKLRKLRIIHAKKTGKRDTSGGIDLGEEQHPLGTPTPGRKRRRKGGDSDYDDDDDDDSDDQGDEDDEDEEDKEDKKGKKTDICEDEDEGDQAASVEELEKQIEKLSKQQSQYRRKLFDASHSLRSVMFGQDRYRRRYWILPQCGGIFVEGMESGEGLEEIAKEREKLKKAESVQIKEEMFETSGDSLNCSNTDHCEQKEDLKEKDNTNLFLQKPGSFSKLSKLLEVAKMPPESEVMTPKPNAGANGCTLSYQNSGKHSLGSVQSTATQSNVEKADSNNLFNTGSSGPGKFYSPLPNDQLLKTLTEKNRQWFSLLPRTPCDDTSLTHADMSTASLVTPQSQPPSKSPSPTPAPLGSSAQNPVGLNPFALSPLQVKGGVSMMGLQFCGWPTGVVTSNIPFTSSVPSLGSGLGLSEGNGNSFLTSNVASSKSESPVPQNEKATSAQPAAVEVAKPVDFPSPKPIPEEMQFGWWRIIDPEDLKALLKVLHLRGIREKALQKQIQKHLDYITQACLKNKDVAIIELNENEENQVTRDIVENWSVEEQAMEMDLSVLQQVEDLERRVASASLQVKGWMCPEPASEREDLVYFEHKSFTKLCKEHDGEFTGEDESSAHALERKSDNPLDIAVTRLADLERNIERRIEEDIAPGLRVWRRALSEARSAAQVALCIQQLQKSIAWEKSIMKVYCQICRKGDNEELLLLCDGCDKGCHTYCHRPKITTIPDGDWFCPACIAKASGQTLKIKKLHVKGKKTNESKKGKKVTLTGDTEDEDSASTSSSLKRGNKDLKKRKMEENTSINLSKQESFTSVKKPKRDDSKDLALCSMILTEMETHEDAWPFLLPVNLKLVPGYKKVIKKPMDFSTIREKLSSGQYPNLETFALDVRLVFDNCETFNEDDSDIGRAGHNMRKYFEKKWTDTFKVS
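Complex of BAZ2B and biotin-H3K14Ac (50 nM apiece) forms over 30 min at RT, then faces library compounds up to 110 uM for another 30 min; AlphaScreen beads added, 20 min dark incubation, luminescence read.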
HP1b binding inh – HP1-beta chromodomain-methylated histone interaction inhibition; P83916; AlphaScreen HP1-beta / biotin-H3K9me3 peptide binding; Potency, µM (highest dose often 114 µM), usual class: inhibitors; 0.56% of 390,000 active; further: nearly all actives have a fitted effect of over 70% in size
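AlphaScreen: HP1-beta (50 nM) preformed 30 min with biotin-H3(1-18)K9me3 peptide (50 nM) in PBS pH 7.4, 0.01% Tween-20. Compound added for 30 min at RT, then streptavidin donor/nickel chelate acceptor beads (10 ug/mL) for 30 min.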
Sfp inh – blocks B. subtilis Sfp PPTase activity | Q9F4F7 | Biochemical Sfp PPTase activity, qHTS | Potency, µM, usual class: inhibitors | 3.5% of 310,000 active;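 further: the enzyme is Sfp with the accession as filed and its product quenches rhodamine fluorescence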
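Fluorescence-quenching assay: 15 nM Sfp-PPTase preincubated 15 min at room temperature with compound, then 5 uM rhodamine-CoA and 12.5 uM BHQ-2-labelled YbbR peptide added. Fluorescence (ex 525/em 598 nm) read at start and after 30 min; difference gives rate.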
G9a inh – inhibitors of human histone lysine methyltransferase G9a; AID 504332; Potency, µM (doses to about 102 µM), most hits filed as inhibitors; 8.8% of 350,000 active; Q96KQ7; G9a H3K9 monomethylation, AlphaScreen, 2 h; further: nearly all actives have a fitted effect of over 75% in size
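Signal arises when biotinylated H3K9 peptide, once monomethylated, bridges streptavidin donor and antibody-captured acceptor beads. Enzyme at 20 nM was preincubated 15 min with test compounds; peptide 500 nM and SAM 20 uM then reacted for 2 h.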
L3MBTL1 block – L3MBTL1 (human) inhibition; Q9Y468; AlphaScreen L3MBTL1–H3K9me1 peptide binding; Potency, µM (doses to about 57.1 µM), most hits filed as inhibitors; 0.66% of 230,000 active; further: nearly all actives have a fitted effect of over 60% in size
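L3MBTL1 50 nM + b-AHA-H3(1-15)K9me1 75 nM, 30 min RT; compound added, 30 min RT; streptavidin donor/Ni-chelate acceptor beads 10 ug/mL each final, 30 min RT dark; AlphaScreen read.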
JMJD2A Tudor inh – blocks the human JMJD2A Tudor domain | O75164 | AlphaScreen JMJD2A-Tudor / H3K4me3 peptide binding | Potency, µM (series often up to 114 µM), hits mostly inhibitors | 4.4% of 390,000 active | AID 504339; further: nearly all actives have a fitted effect of over 50% in size
Of the large screens only hits and unclear results are named; the others gave an inactive call. The call rests on the fitted dose curve; in most records, active means well fitted curve in the direction sought with a large enough effect; inconclusive means small, poorly fitted or top-dose-only effect, or another doubt; inactive means no such curve, though single readings can be large; an effect the other way counts as inactive or inconclusive.

COc1ccc(-c2cn3cccnc3n2)cc1NC(=O)Nc1cc(C)ccc1C	BAZ2B inh inconclusive, G9a inh inconclusive (no result: Sfp inh)
CC(=O)NNc1nc(-c2ccc(NC(C)=O)cc2)cs1	BAZ2B inh inconclusive, Sfp inh 50µM, G9a inh inconclusive
Cc1nn2c(=O)cc(COC(=O)c3ccc(NC(=O)COc4ccc(Cl)cc4)cc3)nc2s1	none (no result: Sfp inh, L3MBTL1 block)
O=S(=O)(c1ccc(F)cc1)N1CCN(CC2CC3C=CC2C3)CC1 (stereo not given)	BAZ2B inh 50µM, HP1b binding inh inconclusive, G9a inh 22µM, JMJD2A Tudor inh 11µM (no result: L3MBTL1 block)
CCOC(=O)c1c(NC(=O)C2=C(C)NC(=S)NC2c2ccccc2C(F)(F)F)sc(C)c1C (stereo not given)	Sfp inh 16µM
CC(=O)Nc1ccccc1OCc1cc(=O)n2c3c(sc2n1)CCCC3	none (no result: Sfp inh, L3MBTL1 block)
COC(=O)C1CCN(Cc2ccc(C)cc2)CC1	none (no result: L3MBTL1 block)
CCN(CC)CCn1c(NCc2ccc(C)o2)nc2ccccc21	BAZ2B inh inconclusive, G9a inh 50µM, JMJD2A Tudor inh inconclusive (no result: L3MBTL1 block)
CN(C)NC1CCS(=O)(=O)C1 (stereo not given)	BAZ2B inh inconclusive, G9a inh 10µM, JMJD2A Tudor inh inconclusive
CC1(C)CC(=O)C(C(=O)/C=C/c2ccco2)C(=O)C1	BAZ2B inh inconclusive, HP1b binding inh inconclusive, JMJD2A Tudor inh inconclusive
CCCCNC(=O)c1cc2cc(OC)ccc2[nH]1	none
O=C(CCN1CCOCC1)NNC(=S)NC(=O)c1ccccc1	Sfp inh 45µM, G9a inh 11µM, JMJD2A Tudor inh 18µM (no result: BAZ2B inh, L3MBTL1 block)
COc1ccc(C(N)CCc2ccc(C)o2)cc1 (stereo not given)	BAZ2B inh inconclusive, G9a inh 79.4µM, JMJD2A Tudor inh inconclusive
COc1cc(OC)c(C(=O)Nc2ccc(S(=O)(=O)N3CCCCC3)cc2)cc1OC	none (no result: Sfp inh)
CC(C)CO/N=C1/C[C@@H](O)[C@@H](O)[C@@H]2[C@@H]3C(=O)N(Cc4ccc5c(c4)OCO5)C(=O)[C@H]3CC[C@@H]12	none (no result: BAZ2B inh, HP1b binding inh, G9a inh, L3MBTL1 block, JMJD2A Tudor inh)
N#CC1=C(N)Oc2cc(O)c(Cl)cc2C1c1ccccc1F (stereo not given)	G9a inh 50µM (no result: L3MBTL1 block)
Nc1cccc(Cl)c1N1CCOCC1	HP1b binding inh inconclusive, JMJD2A Tudor inh 20µM
Cc1cc(N2CCCC2)nc(-c2ccccc2O)n1	none
Cc1nc(C)c(-c2csc(Nc3ccc(S(N)(=O)=O)cc3)n2)s1	G9a inh inconclusive
O=C(N/N=C/c1ccc(F)cc1)c1cc(-c2ccccn2)nc2ccccc12	none (no result: Sfp inh)
Cc1cccc(C)c1NC(=S)N/N=C1\CC2CC=CC12 (stereo not given)	HP1b binding inh inconclusive, Sfp inh inconclusive, G9a inh 13µM (no result: L3MBTL1 block)
Cc1ccc(CN2CCN(CC3CC4C=CC3C4)CC2)cc1 (stereo not given)	BAZ2B inh 28µM, HP1b binding inh inconclusive, Sfp inh inconclusive, G9a inh inconclusive, JMJD2A Tudor inh 5.6µM (no result: L3MBTL1 block)
Oc1ccccc1/C=N/Nc1ccccc1	G9a inh 8.9µM
Cc1nc(-c2ccc3c(c2)OCCO3)cs1	Sfp inh inconclusive, G9a inh 32µM
CCc1ccc(-n2nc3ccc(NC(=O)c4ccc(C#N)cc4F)cc3n2)cc1	G9a inh inconclusive (no result: Sfp inh, L3MBTL1 block)
O=c1c(CCc2ccccc2)nc2cnc(N3CCNCC3)nc2n1CCc1ccccc1	Sfp inh 40µM (no result: BAZ2B inh, HP1b binding inh, L3MBTL1 block, JMJD2A Tudor inh)
O=C(CSc1cn(CC(=O)N2CCCCC2)c2ccccc12)NCc1ccccc1	none (no result: Sfp inh, L3MBTL1 block)
CCN(C(=O)CSc1nnc(-c2ccc(F)cc2)c2ccccc12)C1CCS(=O)(=O)C1 (stereo not given)	G9a inh 35µM
Cc1ccccc1CNCCCSc1nnnn1-c1ccccc1	none (no result: Sfp inh, L3MBTL1 block)
COc1ccc(Nc2nc(-c3sc(N)nc3C)cs2)cc1	BAZ2B inh 14.1µM, HP1b binding inh inconclusive, Sfp inh 17.8µM, G9a inh inconclusive, JMJD2A Tudor inh 50.1µM
O=C(CCc1ccccc1)Nc1nc2c(F)cc(F)cc2s1	Sfp inh 35µM (no result: L3MBTL1 block)
O=C1C(=O)N(Cc2cccnc2)C(c2cccc(O)c2)/C1=C(\O)c1ccc2c(c1)OCCO2 (stereo not given)	BAZ2B inh inconclusive, G9a inh 35µM (no result: L3MBTL1 block)
COc1cc(OC)c(OC)cc1CN1CCc2nc(Nc3ccc4c(c3)OCCO4)ncc2C1	BAZ2B inh 45µM, G9a inh 14µM, JMJD2A Tudor inh 56µM (no result: Sfp inh, L3MBTL1 block)
O=C(CSc1nc(-c2ccccc2)c(-c2ccccc2)[nH]1)NCc1ccco1	G9a inh inconclusive, JMJD2A Tudor inh 40µM (no result: L3MBTL1 block)
Cc1nc2c(c(=O)[nH]1)CSCC2	none (no result: BAZ2B inh, HP1b binding inh, G9a inh, L3MBTL1 block, JMJD2A Tudor inh)
CC(=O)C1=C(c2ccccc2)NC(=O)NC1c1ccc2c(c1)OCO2 (stereo not given)	none (no result: G9a inh)
CN(C)CCn1c(=N)n(CC(O)c2ccc(Cl)c(Cl)c2)c2ccccc21 (stereo not given)	G9a inh 44.7µM
COc1ccc(N2CCN(C(=O)C(=O)c3cn(CC(=O)N4CCCCCC4)c4ccccc34)CC2)cc1	BAZ2B inh inconclusive, HP1b binding inh inconclusive, G9a inh 70.8µM, JMJD2A Tudor inh inconclusive (no result: L3MBTL1 block)
CC(=O)N1CCc2cc(CNS(=O)(=O)c3ccccc3C(F)(F)F)ccc21	none (no result: Sfp inh, L3MBTL1 block)
NC1(C(=O)O)CCCCC1c1ccccc1 (stereo not given)	JMJD2A Tudor inh 1.4µM (no result: BAZ2B inh, Sfp inh, G9a inh, L3MBTL1 block)
O=C(NC(=S)Nc1cccnc1Cl)c1ccco1	HP1b binding inh inconclusive, G9a inh 56µM
